From PubChem BioAssay AID1347046 (National Center for Advancing Translational Sciences (NCATS), 2019) come the findings set out here.

Molecules are shown by their SMILES. About 940 (67%) of roughly 1,400 compounds were called active. Another 27% or so got no clear call; they are omitted. Calls come from the whole dose curve. So high a share suggests a set chosen from earlier hits. A selection follows.
Potency is the fitted concentration of half-maximal effect.

This assay deals with Atrial natriuretic peptide receptor 2 (Homo sapiens) (UniProt P20594). As to the kind of experiment: Natriuretic polypeptide receptor (hNpr2) antagonism - Subtype selectivity assay. Note: nearly all actives have a fitted effect of over 70% in size. The conditions noted are these: HEK293 hNpr2 GloSensor cGMP luminescence, CNP-stimulated. How it is done: F. Fan, B. F. Binkowski, B. L. Butler, P. F. Stecha, M. K. Lewis, K. V. Wood, Novel genetically encoded biosensors using firefly luciferase. ACS Chem Biol 3, 346-351 (2008).
Atrial natriuretic peptide receptor 2 (Homo sapiens), sequence (P20594 whole entry, looked up): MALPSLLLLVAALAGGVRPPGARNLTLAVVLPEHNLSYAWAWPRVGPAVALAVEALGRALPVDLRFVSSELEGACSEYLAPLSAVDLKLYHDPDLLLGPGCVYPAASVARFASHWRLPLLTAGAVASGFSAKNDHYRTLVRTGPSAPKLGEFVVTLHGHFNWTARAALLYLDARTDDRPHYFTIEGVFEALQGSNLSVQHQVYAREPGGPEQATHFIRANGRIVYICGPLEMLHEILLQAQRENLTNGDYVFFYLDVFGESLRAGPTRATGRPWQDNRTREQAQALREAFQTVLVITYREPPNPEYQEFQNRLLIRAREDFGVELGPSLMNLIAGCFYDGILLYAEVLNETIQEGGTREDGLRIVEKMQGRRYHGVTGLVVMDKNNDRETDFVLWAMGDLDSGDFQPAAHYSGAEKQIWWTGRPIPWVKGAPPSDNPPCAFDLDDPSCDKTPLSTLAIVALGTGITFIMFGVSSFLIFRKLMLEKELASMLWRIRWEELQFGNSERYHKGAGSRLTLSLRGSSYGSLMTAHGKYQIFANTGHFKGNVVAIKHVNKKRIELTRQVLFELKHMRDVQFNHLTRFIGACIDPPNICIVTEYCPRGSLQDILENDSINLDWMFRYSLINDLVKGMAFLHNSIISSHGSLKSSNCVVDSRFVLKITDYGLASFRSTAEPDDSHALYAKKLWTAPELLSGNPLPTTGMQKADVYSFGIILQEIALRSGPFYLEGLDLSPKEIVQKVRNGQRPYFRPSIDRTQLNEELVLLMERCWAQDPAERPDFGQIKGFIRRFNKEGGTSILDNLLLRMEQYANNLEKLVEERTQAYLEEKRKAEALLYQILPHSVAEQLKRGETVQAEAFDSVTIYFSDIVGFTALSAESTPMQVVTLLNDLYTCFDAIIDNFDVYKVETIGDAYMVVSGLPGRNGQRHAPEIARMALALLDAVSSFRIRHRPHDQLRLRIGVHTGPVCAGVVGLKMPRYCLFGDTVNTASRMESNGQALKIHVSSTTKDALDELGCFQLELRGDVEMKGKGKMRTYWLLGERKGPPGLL
PROTOCOL TABLE (as described by Inglese J, Shamu CE and Guy RK. 2007) SEQUENCE No. (e.g., 1, 2, 3, etc.); PARAMETER (e.g., Cells, Incubation, Reagent, etc.); VALUE and DESCRIPTION. 1. Cells. Seed 1500 HEK293 cGMP-sensor cells expressing hNpr2 per well in 4uL into Greiner 1536-well white/solid bottom high base, TC plates. 2. Incubation. Incubate plated cells at 37C in 5% CO2, 95% RH overnight. 3. Reagent. Add 1uL per well GloSensor reagent from Promega (2% final concentration) or CO2 independent media vehicle control to respective columns of Greiner 1536-well plates. 4. Incubation. Incubate plated cells at ambient temperature for 2 h., protect from light. 5. Compounds. Library compounds and DMSO vehicle control added at 23nL per well, transferred by Pin Tool. 6. Incubation. Incubate plated cells for 30 min. at ambient temperature, protect from light. 7. Detector. GloSensor baseline pre-read luminescence measured using CCD-based camera (Viewlux). 8. Compound. Add 1uL of hNppC peptide to 1 nM final concentration to stimulate hNpr2 or CO2 independent media as vehicle control. 9. Incubation. Incubate treated cells at ambient temperature for 20 min., protect from light. 10. Detector. GloSensor post-hNppC luminescence measured using CCD-based camera (Viewlux). NOTES (numbers refer to Sequence numbers above) 1. HEK293 cells expressing hNpr2 and GIP/pGS-40F were grown to 85-95% confluence (48-72 h) in T175 culture flasks (CO2 independent media supplemented with 10% FBS, 1% Pen/Strep antibiotics, and 1 ug/mL puromycin). Trypsinize and harvest cells from T175 culture flasks and filter through 40 um cell strainer. Cells counted with Invitrogen Countess (30,000,000 - 50,000,000 cells/flask). Cells diluted to a final concentration of 375 cells/uL in CO2 independent media and a Millipore multidrop used to dispense 1500 cells per well (4uL/well) into 13 1536-well Greiner White/Solid bottom, high base tissue-culture treated (TC) plates and one Aurora 1536-well Black/Clear bottom, low base, TC plate (for visual inspection of cell health throughout the duration of the assay). 2. Cells incubated for 24 h. at 37C in 95% RH incubator with metal lid having gas-exchange holes. 3. Prepare GloSensor Reagent (Promega): Reconstitute GloSensor luciferase substrate by adding 8.2mL Hepes buffer to 250mg substrate, mix well, protect from light and stored at -80C. Prepare a fresh 12% GloSensor solution in CO2 independent supplemented plating media (see above). Mix well and store at ambient temperature, protected from light. 1uL 12% GloSensor Luciferase Reagent added (2% final concentration) to respective columns of 13 x 1536-well Greiner plate with BioRaptr, 1uL CO2 independent plating media added to respective columns as vehicle control with BioRaptr. 4. Cells incubated for 2 h. at ambient temperature, protected from light with metal lid having gas-exchange holes. 5. 23nL of library compounds or DMSO vehicle control transferred to 13 Greiner white/solid bottom high base, TC plates in 11 interplate 1:3 titrations (see Yasgar, A. et al. 2008) with Pintool. 6. Cells incubated for 30-50 min. at ambient temperature protected from light with metal lid having gas-exchange holes. 7. Read cellular baseline GloSensor luminescence in presence of test library compounds on the ViewLux [Exposure = 10 s.; Gain = High; Speed = Slow; and Binning = 2X.] 8. hNppC peptide agonist solution prepared at 1 mM (in H2O) stock concentration. From this a working dilution was prepared at 6 nM in CO2 Independent media. 1uL of 6 nM hNppC agonist (1 nM final concentration) or CO2 Independent media vehicle control dispensed into respective columns of 13 x Greiner 1536-well white/solid bottom, tissue culture plates with BioRaptr. 9. Cells incubated for 20 min. at ambient temperature, protected from light with metal lid having gas-exchange holes. 10. […]
In the case of `CCC(CC)c1cc([C@H]2CN3CC[C@H]2C[C@@H]3CNC(=O)NCc2ccccc2)nc(-c2ccncc2)n1`, the Potency was 12.2 µM (active).
On to `COc1cc2c(cc1OCc1ccncc1)NC(=O)C21CCN(c2ncc(F)cn2)CC1`, for which the Potency was 39.6 µM (active).
With `CCC(CC)c1cc([C@H]2CN3CC[C@H]2C[C@@H]3CNS(=O)(=O)Cc2ccccc2)nc(-c2ccncc2)n1` the figure was 21.7 µM (active).
The same measure for `COc1cc2c(cc1Oc1cccc(N(C)C)c1)NC(=O)C21CCN(Cc2ccccn2)CC1`: 21.7 µM (active).
With `COc1cc2c(cc1Oc1cccc(N(C)C)c1)NC(=O)C21CCN(c2cnccn2)CC1` the figure was 19.3 µM (active); with `COc1cc2c(cc1Oc1cccc(N(C)C)c1)NC(=O)C21CCN(CCC(C)C)CC1`, 28 µM (active).
